Structures are written as SMILES. Inconclusive results are not listed. A number with no mark means an inactive call. Active and inactive are the calls of the source. Calls come from the whole dose curve; as a rule, active = well fitted inhibition curve with a large enough effect; inconclusive = small, poorly fitted or top-dose-only effect; inactive = flat fitted curve, though single readings scatter.

Data on 6 compounds can be found in PubChem BioAssay (NCATS).
% is set by controls: 0 for no effect and ±100 for the full control effect; potency is the fitted concentration of half-maximal effect.

The subject of this test is NIH3T3. The test can be described thus: Cytotoxic Profiling of Annotated Libraries Using Quantitative High-Throughput Screening (AID 1296008). Note: nearly all actives have a fitted effect of over 60% in size. As to conditions: Five cell lines viability, CellTiter-Glo ATP luminescence, 48-72 h; max response: hits give low values. The essentials: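 Cells exposed to compounds for 48 or 72 hr at 37 degrees Celsius. Viability read as ATP-coupled luminescence with CellTiter-Glo after 10 min at room temperature.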
In general terms: Cellular ATP, detected with luciferase, serves as a proxy for viable cell number.
With `COc1cc(Br)c(Nc2nc(-c3c(C)nc4ncccn34)cs2)c(Br)c1`, the Potency was 1.46 µM (active). On to `CO[C@@H](C)Cn1c(=O)n(C)c2cnc3ccc(-c4cncc(C(C)(C)O)c4)cc3c21`, for which the Potency was 0.326 µM (active).

Take `C=C1C(=O)O[C@H](CCC)[C@H]1C(=O)O`: the result was inactive. The same measure, in the same setting: next, `CC1(C)CC[C@]2(C(=O)O[C@@H]3O[C@H](CO)[C@@H](O)[C@H](O)[C@H]3O)CC[C@]3(C)C(=CCC4[C@@]5(C)CC[C@H](O[C@@H]6O[C@H](C(=O)O)[C@@H](O)[C@H](O[C@@H]7O[C@H](CO)[C@H](O)[C@H](O)[C@H]7O)[C@H]6O)C(C)(C)C5CC[C@]43C)C2C1` (stereo partly specified): “inactive”.

With `C[C@@H]1O[C@@H](O[C@H]2[C@H](O[C@H]3[C@H](O[C@H]4CC[C@@]5(C)C(CC[C@]6(C)C5CC=C5[C@@H]7CC(C)(C)C[C@@H](O)[C@]7(C)CC[C@]56C)[C@@]4(C)CO)O[C@H](C(=O)O)[C@@H](O)[C@@H]3O)OC[C@H](O)[C@@H]2O)[C@H](O)[C@H](O)[C@H]1O` (stereo partly specified), the max response is -4.51%. On the same count and under the same terms, with `COc1cc(Br)c(S(=O)(=O)Nc2ccc(C(F)(F)F)c(O[C@@H]3CCN(C)C3)c2)cc1OC` the figure was -2.88%.
